This is one part of a sample in which hits are shown more often than they occur.
Methyltransferases: Primary Screen for Target Class Profiling of Small Molecule Inhibitors of Methyltransferases; AID 1745853, 2022; actives 3.9% (n = 25,000); calls only at 40 µM; purified enzyme, MTase-Glo SAH luminescence; active compounds read low; call rule not given here
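Each enzyme was assayed with SAM and its substrate. SAH formation detected by MTase-Glo luminescence; single-point 40 uM screen[…].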
The depositor's hits bear a star; i = inactive; + = active, no number; ! = a repeat was not active. % is set by controls: 0 for no effect and ±100 for the full control effect.

SMILES	Methyltransferases
NS(=O)(=O)c1ccc(CCNc2nc3c(S(=O)(=O)c4ccccc4)nnn3c3ccccc23)cc1	i
COc1cc(F)ccc1-c1nccc2c(=O)cc(-c3cnn(C)c3)oc12	i
O=C(COCC(=O)N1CCN(C(c2ccccc2)c2ccccc2)CC1)Nc1ccc(Cl)cc1C(=O)O	+
CC(C)OCCCN1C(=O)c2nc3ccccc3n2CC1(C)C(=O)NC1CCCCCC1 (configuration not stated)	i
CN1CCc2c(n(Cc3ccc(C(=O)NO)cc3)c3ccccc23)C1	+
Nc1[nH]nc2nnc(-c3c(-c4ccccc4)nn4ccccc34)cc12	+
Cc1cccc(CN2CCCn3nc(C(=O)NC(C)Cc4ccco4)cc3C2=O)c1 (configuration not stated)	i
O=C(c1c(F)ccc(NS(=O)(=O)N2CC[C@@H](F)C2)c1F)c1c[nH]c2ncc(-c3cnc(C4CC4)nc3)cc12	i
CC(=O)O[C@@H]1[C@@H](O)[C@H](C)O[C@@H](O[C@H]2[C@@H]3C=CO[C@@H](O[C@@H]4O[C@H](CO)[C@@H](O)[C@H](O)[C@H]4O)[C@@H]3[C@@]3(CO)O[C@@H]23)[C@@H]1OC(=O)/C=C/c1ccccc1	i
CCC(=O)Nc1cccc(Oc2nc(Nc3ccc(N4CCN(C)CC4)cc3OC)ncc2Cl)c1	i
Cn1c(=O)n(C)c2cc(S(=O)(=O)N3CCN(C4CCCCC4)CC3)ccc21	+
C=CCn1c(=O)c2ccc(C(=O)NC(C)C)cc2n2c(=O)n(CC(=O)Nc3cc(F)ccc3F)nc12	i
CCc1ccccc1N1C(=O)c2c(C(=O)OC)ncn2CC1(C)C(=O)NCCCOC(C)C (configuration not stated)	i
CCN1C(=O)c2cc(C(=O)Nc3ccccc3C)nn2CC1(C)C(=O)NC1CCCC1 (configuration not stated)	i
CC(CCC1C(C(=O)O)=CC(=O)CC1(C)C)O[C@@H]1O[C@H](CO)[C@@H](O)[C@H](O)[C@H]1O (some centres not stated)	+
OC[C@H]1O[C@@H](n2cnc3c(NC4CCCC4)ncnc32)[C@H](O)[C@@H]1O	i
COc1ccc(-c2cnc3[nH]cc(CC(=O)N4CCNC(=O)C4)c3c2)cc1	i
O=C(CCc1nnc2n(Cc3ccc(F)cc3)c(=O)c3ccccc3n12)N1CCN(Cc2ccccc2)CC1	i
Fc1ccc2c(c1)C1C=CCC1C(c1ccc(Cl)cc1)N2 (configuration not stated)	i
CC1(C)CCC(C)(C)c2cc([C@@H](O)C(=O)Nc3ccc(C(=O)O)cc3F)ccc21	i
CCOc1ccccc1CN1C(=O)c2cc3sccc3n2CC1(C)C(=O)NC1CCC(C)CC1 (configuration not stated)	i
O=c1[nH]c2ccccc2n1C1CCN(S(=O)(=O)c2ccc(-n3cnnn3)cc2)CC1	i
CCOc1ccc(CNS(=O)(=O)c2ccc3c(c2)n(C)c(=O)n3C)cc1OC	i
Cc1ccc2c(c1)c1c(n2CCc2ccc(C)nc2)CCN(C)C1	+
CNC(=O)N1CCn2cccc2C1C (configuration not stated)	i
SMILES	Methyltransferases
CC1(C)CC[C@]2(C(=O)O[C@@H]3O[C@H](CO)[C@@H](O)[C@H](O)[C@H]3O)CC[C@]3(C)C(=CCC4[C@@]5(C)C[C@@H](O)[C@H](O)C(C)(C)C5[C@H](O)C[C@]43C)[C@@H]2[C@@H]1O (some centres not stated)	i
CC(C)c1nc(-c2ccc(NC(=O)Nc3cccc(C(F)(F)F)c3)c3ccccc23)c2c(N)nccn12	+
CCN1C(=O)c2cc(C(=O)NC3CCCCCC3)nn2CC1(C)C(=O)NC1CCCC1 (configuration not stated)	i
CC(C)OC(=O)C(C)Oc1ccc2c(=O)c(Oc3ccccc3Br)c(C(F)(F)F)oc2c1 (configuration not stated)	i
COC(=O)C1=CO[C@@H](O[C@@H]2O[C@H](CO[C@@H]3O[C@H](COC(=O)/C=C/c4ccc(O)cc4)[C@@H](O)[C@H](O)[C@H]3O)[C@@H](O)[C@H](O)[C@H]2O)[C@@H]2C(CO)=CC[C@H]12	i
CCOC(=O)c1cc2n(n1)CC(C)(C(=O)NC1CCC(C)CC1)N(Cc1ccc(C)cc1)C2=O (configuration not stated)	i
CN1C(=O)c2cc(C(=O)NCCCN3CCCC3=O)nn2CC1(C)C(=O)NCc1ccc(F)cc1 (configuration not stated)	i
COc1ccc(N2CCN(C(CNS(=O)(=O)c3ccccc3)c3ccco3)CC2)cc1 (configuration not stated)	i
COc1ccc(-c2nnc3n(Cc4ccc(F)cc4)c(=O)c4ccccc4n23)c(O)c1	i
COc1ccccc1-c1nnc2n(Cc3ccc(F)cc3)c(=O)c3ccccc3n12	i
Cc1ccc(Cn2c(=O)c3ccc(C(=O)NC(C)C)cc3n3c(=O)n(Cc4ccc(Cl)cc4)nc23)cc1	i
O=C(/C=C/c1ccc(O)cc1)OCC1=CC2OC(=O)C3=CO[C@@H](O[C@@H]4O[C@H](CO)[C@@H](O)[C@H](O)[C@H]4O)[C@H]1[C@@H]32 (some centres not stated)	i
COc1cc2c(Oc3ccc(-c4cnc(Nc5ccc(F)cc5)n(C)c4=O)cc3F)ccnc2cc1OCCCN1CCOCC1	i
O=C(NCCc1ccccc1)c1ccc2c(=O)[nH]c3c(C(=O)NCC4CCCO4)sc(=S)n3c2c1 (configuration not stated)	+
Cc1cccc(Cn2nc3n(C(C)C)c(=O)c4ccc(C(=O)NCC(C)C)cc4n3c2=O)c1	i
O=C(Nc1ccccc1-c1cn2c(CN3CCNCC3)csc2n1)c1cnc2ccccc2n1	+!
Cc1cc(C)c(NC(=O)Cn2c(=O)oc3cc(S(=O)(=O)N4CCCC4)ccc32)c(C)c1	i
Cc1ccc(CN2C(=O)c3c(-n4cccc4)c4cc(C)ccc4n3CC2(C)C(=O)NC2CCC(C)CC2)cc1 (configuration not stated)	i
Cc1ccc(NC(=O)Cn2nc3n(CC(C)C)c(=O)c4ccc(C(=O)NCC(C)C)cc4n3c2=O)cc1C	i
CCCn1c(=O)c2ccc(C(=O)NC(C)CC)cc2n2c(=O)n(Cc3ccc(Cl)cc3)nc12 (configuration not stated)	i
CCc1cccc(N2C(=O)c3ccc(-c4ccco4)n3CC2(C)C(=O)NC2CCCC2)c1 (configuration not stated)	i
CCCn1c(=O)c2ccc(Cl)cc2n2c(SCC(=O)Nc3cccc(Cl)c3)nnc12	i
CCOC(=O)c1cc2n(n1)CC(C)(C(=O)NCc1ccccc1)N(Cc1ccccc1OCC)C2=O (configuration not stated)	i
Nc1c2c(nc3ccccc13)CCCC2	+
Cc1ccc(C)c(N2CCN(C(=O)c3ccc4c(=O)nc5c(-c6ccccc6)n[nH]n5c4c3)CC2)c1	i
SMILES	Methyltransferases
CCc1ccc(S(=O)(=O)c2nnn3c2nc(N2CCN(CC)CC2)c2cc(Cl)ccc23)cc1	i
CN(C)CCCc1cc(C(=O)Nc2ccc(-c3ccncc3)cc2)ccc1O	+
CC(=O)O[C@H]1C[C@@H](O)C(C)(C)C2C[C@@H](OC(C)=O)[C@]3(C)C(CC[C@@]4(C)[C@H](c5ccoc5)OC(=O)[C@H]5O[C@]543)[C@]21C (some centres not stated)	i
CCn1c(=O)[nH]c2ccc3c(c21)C(=O)c1ccccc1C3=O	i
Cc1ccc2c(c1)c(-n1cccc1)c1n2CC(C)(C(=O)NC2CCCC2)N(Cc2ccccn2)C1=O (configuration not stated)	i
O=C(CCc1nnc2n(Cc3ccc(F)cc3)c(=O)c3ccccc3n12)Nc1cccc(Cl)c1	i
CCCn1c(=O)c2ccccc2n2c(SCC(=O)Nc3ccccc3F)nnc12	i

High-throughput results as filed in PubChem.
